# IL-1B inflam inh: qHTS for Inhibitors of Inflammasome Signaling: IL-1-beta AlphaLISA Primary Screen. activity change, % at 57.5 µM. hit rate 4.7% among 360,000. THP-1 LPS/ATP IL-1B secretion, AlphaLISA, 16 h; active compounds read low. AID 743279, 2014; in the data active = activity change below about -50%; inconclusive = mostly about -30% to -49%; note: % is set by controls: 0 for no effect and ±100 for the full control effect
#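 Secreted IL-1B measured by AlphaLISA bead assay after 16 h compound exposure of THP-1 cells; compounds (final up to 57.5 uM) added 1 h before LPS (250 ng/mL) and ATP (1.25 mM) stimulation; lower signal means less secretion.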
# SW480 rereplic: A quantitative high throughput screen for small molecules that induce DNA re-replication in SW480 colon adenocarcinoma cells. SW480 DNA re-replication, Hoechst DNA content imaging, 48 h. Potency, µM (series often up to 46.1 µM), for the others: at the top dose re-replication activation, hits mostly activators. hit rate 1.8% among 340,000. AID 624297, 2012; note: potency is the fitted concentration of half-maximal effect; % of control where 0% means no effect; nearly all actives have a fitted effect of over 55% in size
#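 Image-based DNA-content assay: after two days of treatment, nuclei were labelled with the DNA dye Hoechst and imaged, and hits were compounds raising the count of nuclei showing high fluorescence intensity.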
# S2 tox: Viability Counterscreen for Primary qHTS for Inhibitors of ATXN expression | AID 651635, 2014 | Potency, µM (top dose mostly 56.7 µM), actives largely listed as cytotoxic | hit rate 0.49% among 400,000 | S2 cells (HEK-293 line with an ATXN2-luciferase reporter) viability, CellTiter-Fluor protease fluorescence, 24 h; note: potency is the fitted concentration of half-maximal effect; nearly all actives have a fitted effect of over 40% in size
# MCF10A rerep: A quantitative high throughput screen for small molecules that induce DNA re-replication in MCF 10a normal breast cells; MCF 10A DNA re-replication, Hoechst nuclear intensity, 48 h; Potency, µM (doses to about 46.1 µM), inactives show at the top dose activity, positive = re-replication, hits mostly activators; hit rate 2.9% among 350,000; AID 624296, 2012; note: potency is the fitted concentration of half-maximal effect; % of control where 0% means no effect; nearly all actives have a fitted effect of over 50% in size
# PINK1 modulator: A Quantitative High throughput Screen to Identify Chemical Modulators of PINK1 Expression; hit rate 0.2% among 410,000; PINK1 immunofluorescence, high-content cytometry, 24 h; Potency, µM (doses to about 76.6 µM), for the others: at the highest dose activation (PINK1 increase), actives largely listed as activators; active = well fitted activation curve with a large enough effect; inconclusive = small, poorly fitted or top-dose-only effect; cell line not stated here; note: potency is the fitted concentration of half-maximal effect; % of control where 0% means no effect; nearly all actives have a fitted effect of over 65% in size
#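 Measures PINK1 amount and localization on or inside mitochondria by immunofluorescence. Stable cells get compounds at 5 concentrations for 24 hours before fixation and staining; CCCP controls included.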
# ATXN2 expr inh: Primary qHTS for Inhibitors of ATXN expression | HEK-293 ATXN2-luciferase reporter, luminescence, 24 h | Potency, µM (highest dose often 57 µM), without a hit: at the top dose activity change, negative = inhibition, hits mostly inhibitors | hit rate 0.72% among 360,000; note: potency is the fitted concentration of half-maximal effect; % is set by controls: 0 for no effect and ±100 for the full control effect; nearly all actives have a fitted effect of over 55% in size
#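 ATXN2-luciferase reporter cells (luciferase flanked by upstream and downstream ATXN2 gene portions) were treated 24 h at 37 °C with compounds at up to 57 uM. SteadyGlo luminescence gave expression; GF-AFC fluorescence gave viability.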
# An asterisk follows results filed as active; i = inactive; ? = inconclusive; . = no result shown; [ ] = remark or other dose. A selection: hits, their analogues and other compounds. The true share with any hit is near 7.1%. Unless noted, calls come from the whole dose curve; as a rule, active = well fitted curve in the direction sought with a large enough effect; inconclusive = small, poorly fitted or top-dose-only effect, or another doubt; inactive = no such curve, though single readings can be large; an effect the other way counts as inactive or inconclusive.
SMILES,IL-1B inflam inh,SW480 rereplic,S2 tox,MCF10A rerep,PINK1 modulator,ATXN2 expr inh
COCc1c(C(=O)N2CCCCCC2)cnn1-c1nccc(-c2cccs2)n1,.,.,i,.,0%,.
Cc1c(N=N/C(C(=O)Nc2ccccc2)=C(/O)c2ccccc2)c(=O)n(-c2ccccc2)n1C,-1,6.5µM*,i,-18%,2%,8%
COc1ccc(C(=O)Nc2cc(-c3cccc(C)c3)nn2-c2ccccc2)cc1,.,.,?,.,-2%,-2%
CCNC(=S)NC1CC2CCCC(C1)N2CCc1ccccc1 (configuration not stated),?,?,i,0.73µM*,0%,-23%
Cc1cc(N2CCC(C)CC2)nc(SCC(=O)c2ccccc2)n1,-62*,-2%,i,?,-2%,18%
CCCCNc1c(-c2ccc(Sc3ccc(OC)cc3)cc2)nc2cc(C)ccn12,-13,?,?,23µM*,28µM*,?
COc1ccc(C(Nc2ccccn2)c2c(NC(=O)c3ccco3)sc(C)c2C)cc1 (configuration not stated),?,17%,?,13%,0%,.
Cc1ccc(OCC(O)Cn2c(=N)n(Cc3ccccc3)c3ccccc32)cc1 (configuration not stated),-90*,?,?,?,-1%,?
CCN1CCN(c2ccc(S(=O)(=O)N3CCCCC3)cc2NC(=O)c2cccc(OC(F)F)c2)CC1,?,15%,i,7%,0%,5%
CCN1C(=O)NC(c2ccccc2)C1=O (configuration not stated),20,-80%,i,-1%,0%,2%
CNC(=O)c1ccc2nc(Cc3ccccc3)oc2c1,.,.,?,.,0%,6%
CC(CCCN(C)C)C(Cc1ccccc1)c1ccccc1 (configuration not stated),-66*,?,i,?,0%,-27%
OCCn1c(-c2ccc(F)cc2)csc1=Nc1ccccc1,-53*,0%,i,?,5%,20%
O=C(c1cc(-c2ccncc2)nc2ccccc12)N1CCN(c2ccccn2)CC1,8,18µM*,?,10µM*,27%[38.3 µM],-18%
CCOC(=O)c1cccc(NC(=O)CN2C(=O)CC(C)(C)Sc3ccccc32)c1,.,.,28µM*,.,-1%,-23%
Cc1cccc(COc2ccc(/C=N/NC(=O)c3nnn(-c4nonc4N)c3CN3CCCCC3)cc2)c1,-9,-24%,i,16µM*,10%,.
Cc1ccccc1C(=O)Nc1cccc(C(=O)N/N=C/c2cc(Cl)cc([N+](=O)[O-])c2O)c1,166,?,i,-8%,2%,22µM*
COc1ccc(Nc2ncc3c(n2)CC(c2ccccc2)CC3=O)cc1 (configuration not stated),7,11%,i,?,?,-2%
O=C(NCCc1c[nH]c2ccccc12)c1ccc2c(c1)OCO2,7,-5%,i,11%,0%,127%
COc1ccc(Cn2nnnc2CN2CCc3ccccc3C2)cc1,0,1%,?,13%,0%,4%
Cc1ccc2nc(N3CCC(C(=O)O)CC3)nc(-c3ccccc3)c2c1,2,0%,.,21µM*,0%,3%
COc1cccc(Cl)c1NC(=O)N1CCN(c2cc(C)nc3ccccc23)CC1,-71*,-7%,?,7%,2%,?
COc1ccccc1N1CCN(c2nc(CNC(=O)c3ccc(C)c(C)c3)nc3ccccc23)CC1,.,.,?,.,2%,.
Cc1ccc2nc(-c3cccc(SC4CCCCC4)c3)c(NCc3ccccc3)n2c1,-3,?,?,18µM*,25µM*,?
CCOC(=O)C1(Cc2ccccc2)CCN(Cc2ccc(C3CCCCO3)s2)CC1 (configuration not stated),17,12%,i,16µM*,4%,-26%
SMILES,IL-1B inflam inh,SW480 rereplic,S2 tox,MCF10A rerep,PINK1 modulator,ATXN2 expr inh
CC1=C(C(=O)Nc2ccccc2)C(c2cccnc2)n2nc(SCc3ccccc3F)nc2N1 (configuration not stated),.,.,i,.,1%,1%
COc1ccc(C[C@H]2CN3C(=NC[C@@H]3C(C)C)N2C[C@H](C)NC(=O)c2ccc(C)c(Br)c2)cc1,-57*,13%,18µM*,15%,?,?
O=C1[C@H](Cc2ccccc2)NCCCC[C@@H](c2ccc(Cl)cc2)N1Cc1ccc(Cl)cc1,-50*,?,?,?,-1%,?
COc1ccc2cc3c(N)nn(C(=O)c4ccc(F)cc4)c3nc2c1,?,?,i,?,-1%,.
COc1ccc(-c2cc(C(=O)N3CCN(c4ccccc4)CC3)c3ccccc3n2)cc1OC,-20,18%,i,13µM*,0%,4%
COc1cc([C@H]2Oc3cc([C@H]4Oc5cc(O)cc(O)c5C(=O)[C@H]4O)ccc3O[C@H]2CO)ccc1O,.,.,.,.,.,-13%
CCOc1ccc(CNC(=O)c2sc3ncnc(N(C)C4CCCCC4)c3c2C)cc1,.,.,?,.,-1%,?
COc1cc(OC)c(NC(=O)CSc2nccn2C)cc1Cl,.,.,i,.,1%,12%
CCOC(=O)C1(CCc2ccccc2)CCN(Cc2ccc(OC)cc2)CC1,-29,-7%,i,4%,1%,-6%
COc1ccc(NC(=O)c2c(C)nn(Cc3ccccc3)c2Cl)cc1S(=O)(=O)N1CCOCC1,1,14%,?,2.1µM*,2%,-8%
CCCCNc1c(-c2ccc(-c3ccc(C(C)=O)cc3)c(OC)c2)nc2cc(C)ccn12,-51*,?,i,?,1%,?
O=C(NC(c1ccccc1)c1cnccn1)C1CCN(CCOc2ccc(Cl)cc2Cl)CC1 (configuration not stated),?,.,13µM*,.,-1%,?
Cn1ccnc1SCC(=O)Nc1cc(Cl)ccc1Cl,.,.,?,.,0%,24%
CCOC(=O)COc1cc(N2C(=O)CSCC2=O)c(Cl)cc1Cl,-99*,-1%,i,-7%,.,-4%
Cc1onc(-c2ccccc2)c1C(=O)OCC(=O)N1CCCCC1,-5,.,i,.,-1%,.
O=C(O)c1cc(-c2cccc([N+](=O)[O-])c2)nc2ccccc12,18,-6%,i,0%,-1%,2%
C[C@@H](NC(=O)c1[nH]cnc1C(=O)Nc1ccc(Cl)cc1)c1ccccc1,-9,-2%,?,25%,0%,-21%
